Data on 40 compounds can be found in the supplement of paper PMC10981050.

What is called cell viability is a read-out of living cells in per cent, often relative to untreated cells.

SMILES strings stand for the structures. Counter-ions that a name gives are not always drawn.

One assay deals with K562. Kind of assay: cell viability relative to vehicle control; higher = less cytotoxic. Particulars: 10 µM; SRSF2 genotype: SRSF2 wt/wt. The method in brief:
(§1)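 CRISPR-edited mutant clones and isogenic wild-type clones from four leukaemia lines were screened against Selleck bioactive, kinase and epigenetic probe libraries, with identity-inconsistent compounds excluded. Each compound was acoustically dispensed at a single 10 µM dose into 384-well plates holding 2000 cells in 50 µL medium per well. After 48 h the supernatant was removed and CellTiter-Glo luminescence was read. Viability was expressed as percent of the on-plate vehicle control and analysed in Genedata Screener.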
For `CNc1ccc([N+](=O)[O-])c(Nc2ccc3[nH]ncc3c2)n1`, the cell viability was 58.6%.

`CN(C)/N=N/c1[nH]cnc1C(N)=O` [Dacarbazine (DTIC-Dome)]: the cell viability amounted to 110%.

Consider `Cc1ccc(CN(CC(O)COc2cccc3[nH]ccc23)C(C)(C)C)cc1` (configuration not stated), for which the cell viability came out at 66.8%.

In the case of `CN1CCN(C2=Nc3cc(Cl)ccc3Nc3ccccc32)CC1` [Clozapine (Clozaril)], the cell viability was 98.8%.

For the compound `C[C@]1(O)C[C@@H](O)[C@@H]2C=CO[C@@H](O[C@@H]3O[C@H](CO)[C@@H](O)[C@H](O)[C@H]3O)[C@@H]21` [Leonuride], the cell viability was found to be 106%.

`CCCCCCCCCC(C)O` (configuration not stated) [2-Undecanol]: the cell viability was found to be 105%.

Take `CC(C)(C)n1nc(-c2ccc(Cl)cc2)c2c(N)ncnc21`: the cell viability was found to be 63.3%.

As for `Cc1cc(O)c(-c2ccc([C@@H](C)CN(C)C)cc2)c2c1[nH]c(=O)c1sccc12`, the cell viability was determined as 14.7%.

As for `CC1(C)CC[C@]2(C(=O)O)CC[C@]3(C)C(=CC[C@@H]4[C@@]5(C)CC[C@H](O)C(C)(C)[C@@H]5CC[C@]43C)[C@@H]2C1` [Oleanolic Acid (Caryophyllin)], the cell viability turned out to be 87.9%.

With `C[C@@H]1CC[C@@]2(OC1)O[C@H]1C[C@H]3[C@@H]4CC=C5C[C@@H](O[C@@H]6O[C@H](CO)[C@@H](O)[C@H](O)[C@H]6O)CC[C@]5(C)[C@H]4CC[C@]3(C)[C@H]1[C@@H]2C` [Trillin], the cell viability turned out to be 94%.

With `CCCCCCOC(=O)c1cc(=O)c(O)c2c(O)c(O)c(OC)cc2c1`, the cell viability came to 46.8%.

`CCOc1ccc(Cc2cc([C@@H]3O[C@H](SC)[C@@H](O)[C@H](O)[C@H]3O)ccc2Cl)cc1` [Sotagliflozin (LX4211)]: the cell viability came to 81.4%.

In the case of `c1cc(CN2CCCNCCNCCCNCC2)ccc1CN1CCCNCCNCCCNCC1` [Plerixafor], the cell viability was 99.1%.

As to `Nc1ncnc2c1ncn2C(C=O)OC(C=O)CO` (configuration not stated) [Adenosine Dialdehyde (ADOX)], the cell viability was determined as 69.3%.

In the case of `COc1ccc(CNc2nc(N3CCC[C@H]3CO)ncc2C(=O)NCc2ncccn2)cc1Cl` [Avanafil], the cell viability came to 98.8%.

Take `CC(C)=CC(O)C/C(C)=C/COc1c2ccoc2cc2oc(=O)ccc12` (configuration not stated) [Notopterol]: the cell viability was 76.1%.

`Cc1nc(N(C)C(=O)Cc2ccc(-c3ccccn3)cc2)sc1S(N)(=O)=O` [Pritelivir (BAY 57-1293)]: the cell viability was 92.1%.

On to `C[C@@H](CN1CC(=O)NC(=O)C1)N1CC(=O)NC(=O)C1` [Dexrazoxane], for which the cell viability was determined as 110%.

Regarding `O=C(O)[C@H]1O[C@@H](Oc2cc3oc(-c4ccc(O)cc4)cc(=O)c3c(O)c2O)[C@H](O)[C@@H](O)[C@@H]1O` [Scutellarin], the cell viability was found to be 96%.

Turning to `CC(C)=CCCC(C)(O)C1CCC2(C)C1C(O)CC1C3(C)CCC(O)C(C)(C)C3C(OC3OC(CO)C(O)C(O)C3OC3OC(C)C(O)C(O)C3O)CC12C` [(20S)Ginsenoside Rg2], the cell viability was 98.7%.

In the case of `C=CC(=O)N[C@H]1CCOC[C@H]1Nc1ncc2cc(-c3c(Cl)c(OC)cc(OC)c3Cl)ccc2n1`, the cell viability was determined as 80.2%.

In the case of `C=C[C@]1(C)C[C@@H](OC(=O)CSC(C)(C)CNC(=O)[C@H](N)C(C)C)[C@]2(C)[C@H](C)CC[C@]3(CCC(=O)[C@H]32)[C@@H](C)[C@@H]1O` [Valnemulin HCl], the cell viability came out at 75.3%.

A further assay relates to MARIMO. Described as above. The note with it: 10 µM; SRSF2 genotype: SRSF2 P95H/wt. The method in brief:
as §1
Take `COc1ccc2c(c1)c(CC(=O)OCC(=O)O)c(C)n2C(=O)c1ccc(Cl)cc1` [Acemetacin (Emflex)]: the cell viability was determined as 97.8%.

For the compound `CC(c1cc2ccccc2s1)N(O)C(N)=O` (configuration not stated) [Zileuton], the cell viability was determined as 94.3%.

As to `COc1ccc(C(=O)CC(=O)c2ccc(C(C)(C)C)cc2)cc1` [Avobenzone (Parsol 1789)], the cell viability turned out to be 77.2%.

Regarding `CNC(=O)[C@H](Cc1ccccc1)NC(=O)[C@H](CC(C)C)[C@H](CSc1cccs1)C(=O)NO` [Batimastat (BB-94)], the cell viability amounted to 79%.

Regarding `Nc1ncnc2c1c(-c1cccc(OCc3ccccc3)c1)cn2C1CC(CN2CCCC2)C1` (configuration not stated), the cell viability is 47.1%.

As for `C=C1C[C@@]23CC[C@H]4[C@@](C)(CCC[C@@]4(C)C(=O)O)[C@@H]2CC[C@@H]1C3` [Kaurenoic acid], the cell viability worked out at 105%.

On to `CC(C)[C@H](NC(=O)[C@H](CC(=O)O)NC(=O)[C@H](CCCCN)NC(=O)[C@@H](N)CCCN=C(N)N)C(=O)N[C@@H](Cc1ccc(O)cc1)C(=O)O` [Thymopentin], for which the cell viability came out at 86.4%.

On to `C=CC(=O)Nc1cccc(Nc2nc(Nc3ccc(NC4CN(CCF)C4)cc3OC)ncc2C(F)(F)F)c1`, for which the cell viability stood at 22.3%.

Consider `CC1(C)O[C@@H]2[C@@H](CO[C@@]3(COS(N)(=O)=O)OC(C)(C)O[C@@H]23)O1` [Topiramate], for which the cell viability was 104%.

As for `O=S(=O)(NCCSSCCNS(=O)(=O)c1cc(Cl)ccc1Cl)c1cc(Cl)ccc1Cl`, the cell viability was found to be 61%.

On to `COC(=O)CCC(C)C1CCC2C3C(O)CC4CC(O)CCC4(C)C3CC(O)C12C` (configuration not stated) [Methyl Cholate], for which the cell viability came out at 104%.

For `COc1ccc(C2=NC(c3ccc(Cl)cc3)C(c3ccc(Cl)cc3)N2C(=O)N2CCNC(=O)C2)c(OC(C)C)c1` (configuration not stated) [Nutlin-3b], the cell viability was found to be 87.5%.

In the case of `Clc1ncnc2nc[nH]c12` [6-Chloropurine], the cell viability was found to be 92.3%.

On to `CCC1=C[C@@H]2CN(C1)Cc1c([nH]c3ccccc13)[C@@](C(=O)OC)(c1cc3c(cc1OC)N(C)[C@H]1[C@@](O)(C(=O)OC)[C@H](OC(C)=O)[C@]4(CC)C=CCN5CC[C@]31[C@@H]54)C2` [Vinorelbine Tartrate], for which the cell viability worked out at 7.46%.

For the compound `Cc1nccn1CC1CCc2c(c3ccccc3n2C)C1=O` (configuration not stated) [Ondansetron hydrochloride (Zofran)], the cell viability came out at 88.4%.

As for `CC(C)=CCCC(C)(O)C1CCC2(C)C1C(O)CC1C3(C)CCC(O)C(C)(C)C3CCC12C` [(20S)-Protopanaxadiol], the cell viability stood at 96.7%.

Consider `C[C@@H]1O[C@@H](O[C@@H]2[C@@H](O)[C@H](OCCc3ccc(O)c(O)c3)O[C@H](CO)[C@H]2OC(=O)/C=C/c2ccc(O)c(O)c2)[C@H](O)[C@H](O)[C@H]1O` [Verbascoside], for which the cell viability was 82.8%.

With `C=C1C[C@@]23CC[C@H]4[C@@](C)(CCC[C@@]4(C)C(=O)O)[C@@H]2CC[C@]1(O[C@@H]1O[C@@H](CO)[C@@H](O)[C@H](O)[C@@H]1O[C@@H]1O[C@@H](CO)[C@@H](O)[C@H](O)[C@@H]1O)C3` [Steviolbioside], the cell viability was determined as 114%.

For the compound `CNc1ccc([N+](=O)[O-])c(Nc2ccc3[nH]ncc3c2)n1`, the cell viability stood at 50.4%.

As for `CN(C)/N=N/c1[nH]cnc1C(N)=O` [Dacarbazine (DTIC-Dome)], the cell viability was found to be 108%.

With `Cc1ccc(CN(CC(O)COc2cccc3[nH]ccc23)C(C)(C)C)cc1` (configuration not stated), the cell viability is 67%.

On to `CN1CCN(C2=Nc3cc(Cl)ccc3Nc3ccccc32)CC1` [Clozapine (Clozaril)], for which the cell viability came to 104%.

As to `C[C@]1(O)C[C@@H](O)[C@@H]2C=CO[C@@H](O[C@@H]3O[C@H](CO)[C@@H](O)[C@H](O)[C@H]3O)[C@@H]21` [Leonuride], the cell viability came to 101%.

Consider `CCCCCCCCCC(C)O` (configuration not stated) [2-Undecanol], for which the cell viability came out at 111%.

For the compound `CC(C)(C)n1nc(-c2ccc(Cl)cc2)c2c(N)ncnc21`, the cell viability amounted to 84.6%.

As to `Cc1cc(O)c(-c2ccc([C@@H](C)CN(C)C)cc2)c2c1[nH]c(=O)c1sccc12`, the cell viability turned out to be 1.85%.

Turning to `CC1(C)CC[C@]2(C(=O)O)CC[C@]3(C)C(=CC[C@@H]4[C@@]5(C)CC[C@H](O)C(C)(C)[C@@H]5CC[C@]43C)[C@@H]2C1` [Oleanolic Acid (Caryophyllin)], the cell viability was 80.7%.

With `C[C@@H]1CC[C@@]2(OC1)O[C@H]1C[C@H]3[C@@H]4CC=C5C[C@@H](O[C@@H]6O[C@H](CO)[C@@H](O)[C@H](O)[C@H]6O)CC[C@]5(C)[C@H]4CC[C@]3(C)[C@H]1[C@@H]2C` [Trillin], the cell viability worked out at 76.7%.

Take `CCCCCCOC(=O)c1cc(=O)c(O)c2c(O)c(O)c(OC)cc2c1`: the cell viability was 45.2%.

In the case of `CCOc1ccc(Cc2cc([C@@H]3O[C@H](SC)[C@@H](O)[C@H](O)[C@H]3O)ccc2Cl)cc1` [Sotagliflozin (LX4211)], the cell viability is 86.3%.

Take `c1cc(CN2CCCNCCNCCCNCC2)ccc1CN1CCCNCCNCCCNCC1` [Plerixafor]: the cell viability is 96.2%.

For `Nc1ncnc2c1ncn2C(C=O)OC(C=O)CO` (configuration not stated) [Adenosine Dialdehyde (ADOX)], the cell viability stood at 60.7%.

With `COc1ccc(CNc2nc(N3CCC[C@H]3CO)ncc2C(=O)NCc2ncccn2)cc1Cl` [Avanafil], the cell viability was determined as 104%.

Regarding `CC(C)=CC(O)C/C(C)=C/COc1c2ccoc2cc2oc(=O)ccc12` (configuration not stated) [Notopterol], the cell viability worked out at 64.7%.

Consider `Cc1nc(N(C)C(=O)Cc2ccc(-c3ccccn3)cc2)sc1S(N)(=O)=O` [Pritelivir (BAY 57-1293)], for which the cell viability stood at 103%.

Turning to `C[C@@H](CN1CC(=O)NC(=O)C1)N1CC(=O)NC(=O)C1` [Dexrazoxane], the cell viability stood at 88.2%.

Turning to `O=C(O)[C@H]1O[C@@H](Oc2cc3oc(-c4ccc(O)cc4)cc(=O)c3c(O)c2O)[C@H](O)[C@@H](O)[C@@H]1O` [Scutellarin], the cell viability came to 100%.

Regarding `CC(C)=CCCC(C)(O)C1CCC2(C)C1C(O)CC1C3(C)CCC(O)C(C)(C)C3C(OC3OC(CO)C(O)C(O)C3OC3OC(C)C(O)C(O)C3O)CC12C` [(20S)Ginsenoside Rg2], the cell viability was 108%.

`C=CC(=O)N[C@H]1CCOC[C@H]1Nc1ncc2cc(-c3c(Cl)c(OC)cc(OC)c3Cl)ccc2n1`: the cell viability turned out to be 85.8%.

Consider `C=C[C@]1(C)C[C@@H](OC(=O)CSC(C)(C)CNC(=O)[C@H](N)C(C)C)[C@]2(C)[C@H](C)CC[C@]3(CCC(=O)[C@H]32)[C@@H](C)[C@@H]1O` [Valnemulin HCl], for which the cell viability worked out at 74%.
